Screens: PubChem BioAssay, The Scripps Research Institute Molecular Screening Center
The list is not random: actives were taken first. Their share in the collection is about 3.5%.
TEAD-YAP block: TEAD-YAP interaction inhibition. HEK-TIYL cells, TEAD-Gal4/YAP UAS-luciferase luminescence. inhibition, % at 9.12 µM. 640,000 tested, 1.4% active. AID 1259422; in the data active means inhibition above about 32%;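 further: 0% = median of test compound wells and 100% = reference inhibitor wells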
GPR151 ag: human GPR151 activation; PathHunter beta-arrestin GPR151 cells, luminescence; AID 1508602; Q8TDV0; activation, % at 11.2 µM; 650,000 tested, 1% active; in the data active means activation above about 4.9%;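 further: 0% = median of compound wells and 100% = cells with positive control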
MITF inh: blocks human microphthalmia-associated transcription factor. AlphaScreen MITF homodimerization, bead proximity signal. inhibition, % at 2.6 µM. 650,000 tested, 0.91% active; in the data active means inhibition above about 50%;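 further: 0% = vehicle wells with protein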
Target sequence (O75030 whole entry, looked up): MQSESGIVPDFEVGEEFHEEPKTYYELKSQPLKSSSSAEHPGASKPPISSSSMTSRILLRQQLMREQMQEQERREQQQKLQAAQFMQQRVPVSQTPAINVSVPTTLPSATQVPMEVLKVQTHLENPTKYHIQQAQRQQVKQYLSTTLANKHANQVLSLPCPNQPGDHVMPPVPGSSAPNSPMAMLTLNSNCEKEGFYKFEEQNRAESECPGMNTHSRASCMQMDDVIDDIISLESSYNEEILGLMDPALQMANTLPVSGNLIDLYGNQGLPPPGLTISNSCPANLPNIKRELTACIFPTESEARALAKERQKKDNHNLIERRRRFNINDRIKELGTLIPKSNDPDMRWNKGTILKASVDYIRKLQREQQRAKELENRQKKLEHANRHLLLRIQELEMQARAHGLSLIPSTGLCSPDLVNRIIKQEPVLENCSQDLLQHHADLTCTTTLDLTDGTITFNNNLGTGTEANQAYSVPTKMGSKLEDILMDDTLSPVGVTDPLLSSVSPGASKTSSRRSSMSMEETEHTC
FBW7 activator: activators of human E3 ligase FBW7 | Q969H0 | AID 1259310 | 650,000 tested, 0.13% active | AlphaScreen FBW7–phospho-cyclin E peptide binding, activator screen | normalized activity (activation), % at 26.1 µM; in the data active means normalized activity above about 1.9%;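 further: purified mutant Fbw7 with reduced substrate affinity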
MITF confirm: human MITF inhibition, confirmation | shares compounds with MITF inh | AlphaScreen MITF homodimerization, biotin/His-MITF beads | inhibition, % at 2.6 µM | 4,700 tested, 16% active;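 active means inhibition above a cutoff derived from the DMSO control wells, cut at about 28% in these data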;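 further: 0% = MITF dimer wells with DMSO only; inhibitors lower the bead chemiluminescence by keeping MITF from dimerizing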
AS interf DR: optically interferes with AlphaScreen signal in dose response. shares compounds with MITF inh. AlphaScreen optical interference counterscreen, cell-free. IC50, µM. 480 tested, 6% active. AID 1259373; call rule not given here
AS interf ctr: optically interferes with AlphaScreen signal; shares compounds with MITF inh; LysRS AlphaScreen counterscreen, signal interference, triplicate; inhibition, % at 2.6 µM; 4,700 tested, 7.6% active; AID 1259376;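 active means inhibition above a cutoff derived from the DMSO control wells, cut at about 30% in these data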
Starred values were filed as active, the others as inactive.

For Cc1cc(C)c(S(=O)(=O)NC(C)Cc2ccco2)cc1C (configuration not stated) the results were TEAD-YAP block 10.0, GPR151 ag 0.2, MITF inh 2.0 and FBW7 activator 0.0.
For O=C1N[C@@H](Cc2ccccc2)C(=O)N2CCN(C(=O)OCc3ccccc3)C[C@H]12 the results were TEAD-YAP block 4.7, GPR151 ag 2.5, MITF inh 5.9 and FBW7 activator 0.0.
`Nc1ccc(-c2cn3c4c(sc3n2)CCCC4)cc1` gave TEAD-YAP block 26.8, GPR151 ag -0.3, MITF inh -9.4 and FBW7 activator 0.0.
For O=C(O)CCC/C=C\C[C@@H]1C(=O)C[C@@H](O)[C@@H]1/C=C/[C@@H](O)CC1CCCCC1 the results were GPR151 ag 3.0 and MITF inh -2.8.
Screening c1ccc(CNc2nc(NCc3cccnc3)nc3c2ncn3-c2ccsc2)cc1 returned TEAD-YAP block 31.8, GPR151 ag -2.5, MITF inh 11.3 and FBW7 activator 0.0.
For COc1cc(CN2CCN(C(=O)c3cc(OC)c(OC)c(OC)c3)CC2)cc(OC)c1 the results were TEAD-YAP block 4.5, GPR151 ag -1.1, MITF inh 55.2*, FBW7 activator 0.4, MITF confirm 3.7 and AS interf ctr 11.7.
CC(=O)c1ccc(NC(=O)C(C)Sc2nc3ccccc3[nH]2)cc1 (configuration not stated) was read as TEAD-YAP block -32.6, GPR151 ag -1.6, MITF inh 7.8 and FBW7 activator 0.7.
`COc1ccc(C)cc1NC(=O)C(NCC(O)c1ccccc1)c1ccccc1` (configuration not stated) gave TEAD-YAP block -5.0, GPR151 ag 3.6, MITF inh 83.7*, FBW7 activator -0.5, MITF confirm 29.9*, AS interf DR >7.02 and AS interf ctr 29.3.
For c1ccc(-n2cnc3c(Nc4ccc5c(c4)OCO5)nc(Nc4ccncn4)nc32)cc1 the results were TEAD-YAP block -39.3, GPR151 ag 0.4, MITF inh -3.1 and FBW7 activator 0.0.
For COCCCNc1ccc([N+](=O)[O-])cc1C(=O)Nc1cccc(C)n1 the results were TEAD-YAP block 0.5, GPR151 ag -0.7, MITF inh 52.1*, FBW7 activator 0.0, MITF confirm 8.2 and AS interf ctr 9.8.
`COC1CCCN(Cc2c(C(=O)N3CCOCC3)nc3c(C)cccn23)C1` (configuration not stated) gave TEAD-YAP block -7.7, GPR151 ag -1.1, MITF inh -14.1 and FBW7 activator 0.0.
CCC(C)NCCOCCOc1ccccc1 (configuration not stated) was read as TEAD-YAP block 3.6, GPR151 ag -1.6, MITF inh -8.7 and FBW7 activator 0.0.
`CCC1CN(CC(=O)NC2C3CC4CC(C3)CC2C4)Cc2cc(OC)ccc2O1` (configuration not stated) gave TEAD-YAP block -4.5, GPR151 ag 1.4, MITF inh 59.8*, FBW7 activator 0.1, MITF confirm -1.1 and AS interf ctr 6.3.
For COc1ccc(NC(=O)CN(C)CC(=O)Nc2ccccc2SC)cc1 the results were TEAD-YAP block -2.9, GPR151 ag 2.0, MITF inh 74.5*, FBW7 activator -0.3, MITF confirm 3.8 and AS interf ctr 12.4.
`COc1ccc(S(=O)(=O)N2CCN(Cc3cc(OC)c(OC)c(OC)c3)CC2)cc1` gave TEAD-YAP block 1.4, GPR151 ag -1.7, MITF inh 55.9*, FBW7 activator 0.0, MITF confirm -1.4 and AS interf ctr 9.0.
Screening CC1=Nc2cc(C(=O)NCCN3CCOCC3)ccc2Sc2ccc(Cl)cc21 returned TEAD-YAP block 0.5, GPR151 ag -0.7, MITF inh 9.2 and FBW7 activator 0.2.
COc1ccc(CC(=O)Nc2ccc(-c3nnc(-c4ccccc4)o3)cc2)cc1OC was read as TEAD-YAP block -16.0, GPR151 ag -0.7, MITF inh 21.7 and FBW7 activator 0.2.
`Cc1ccc(/C=C/C(=O)NCc2ccccn2)o1` gave TEAD-YAP block 0.9, GPR151 ag 1.5, MITF inh 61.0*, FBW7 activator -0.7, MITF confirm 39.0*, AS interf DR >6.48 and AS interf ctr 19.0.
`O=C1NC2(CCN(Cc3c(F)cccc3Cl)CC2)Oc2ccccc21` gave TEAD-YAP block 2.1, GPR151 ag 0.0, MITF inh -4.6 and FBW7 activator 0.0.
CC(C)n1cnc2c(NC3CC3)nc(Nc3ccccn3)nc21 was read as TEAD-YAP block 24.7, GPR151 ag 0.4, MITF inh 2.8 and FBW7 activator -0.1.
For O=C(CN1CCCCCC1)Nc1c2c(nc3c1CCC3)CCCC2 the results were TEAD-YAP block -3.7, GPR151 ag 0.7, MITF inh 58.4*, FBW7 activator 0.0, MITF confirm -4.9 and AS interf ctr -4.3.
`O=C1C(=O)N(c2ccccn2)C(c2cccnc2)/C1=C(\O)c1ccc(Br)cc1` (configuration not stated) gave TEAD-YAP block 5.8, GPR151 ag 0.3, MITF inh 5.2 and FBW7 activator -0.1.
O=C(O)CCNC(=O)/C(=C\c1ccc([N+](=O)[O-])cc1)NC(=O)c1ccco1 was read as TEAD-YAP block 4.5, GPR151 ag 2.8, MITF inh 3.6 and FBW7 activator 0.4.
Clc1ccc(CN2CCN(Cc3cccnc3)CC2)cc1 was read as TEAD-YAP block -5.2, GPR151 ag 0.6, MITF inh 84.4*, FBW7 activator -0.1, MITF confirm 8.6 and AS interf ctr 11.8.
Screening CN(C)CCOCCOc1cccc2ccccc12 returned TEAD-YAP block 14.0, GPR151 ag -0.2, MITF inh 62.6*, FBW7 activator -0.2, MITF confirm -1.2 and AS interf ctr -1.1.
Screening Cc1ccc(OCCOCCN2CCN(C)CC2)c([N+](=O)[O-])c1 returned TEAD-YAP block -6.8, GPR151 ag 0.1, MITF inh 87.1*, FBW7 activator 0.0, MITF confirm 17.8 and AS interf ctr 25.9.
Clc1ccccc1CN1CCN(Cc2cccnc2)CC1 was read as TEAD-YAP block -3.4, GPR151 ag -0.6, MITF inh 82.6*, FBW7 activator -0.2, MITF confirm 9.6 and AS interf ctr 12.3.
COc1ccc(C(CNc2nnnn2-c2ccccc2)N2CCOCC2)cc1 (configuration not stated) was read as TEAD-YAP block 0.8, GPR151 ag 0.5, MITF inh 51.3*, FBW7 activator 0.0, MITF confirm 3.4 and AS interf ctr -0.3.
Screening Oc1ccccc1-c1cc(C(F)(F)F)on1 returned TEAD-YAP block -3.0, GPR151 ag -1.3, MITF inh 1.8 and FBW7 activator 0.1.
For O=[N+]([O-])c1ccccc1CN1CCN(C2CCCCCC2)CC1 the results were TEAD-YAP block -0.3, GPR151 ag 0.3, MITF inh 74.9*, FBW7 activator 0.1, MITF confirm 22.5 and AS interf ctr 4.0.
Screening Brc1cccc(OCCn2ccnc2)c1 returned TEAD-YAP block 8.6, GPR151 ag -0.7, MITF inh 51.5*, FBW7 activator 0.1, MITF confirm -1.8 and AS interf ctr 7.3.
Screening CSc1ccc(CN2CCN(CCCc3ccccc3)CC2)cc1 returned TEAD-YAP block 1.5, GPR151 ag 4.1, MITF inh 63.5*, FBW7 activator -0.1, MITF confirm 0.1 and AS interf ctr 2.6.
